Reference: PubChem BioAssay AID1159580 (chemical genetic matrix, 2015)
The campaign covered roughly 5,500 compounds. About 2,000 (36%) were called active. About 18% were inconclusive and are not listed. Cut-off read from the data, not from the text of the source: active = normalized growth mostly below about 0.91 (no sharp cut-off); inconclusive = no clear call, values can overlap the other calls; inactive = mostly above about 0.92. The list shows a part of the results.

Experiment: chemical genetic growth profiling, strain panel (AID 1159580);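 note: tested at 20 µM; growth read once vehicle control cultures reached saturation at 30 °C; 1 = growth at the plate median or of vehicle wells; lower values mean less growth of the strain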
Details: S. cerevisiae deletion strains, growth OD

Measured: normalized growth

COC(OC)c1ccc(C#N)c(=S)[nH]1
inactive: locus YAL013W, strain DEP1, stronger effect = lower value 1.01 | locus YBR229C, strain ROT2, stronger effect = lower value 1.02 | locus YCL061C, strain MRC1, stronger effect = lower value 1.01 | locus YDL101C, strain DUN1, stronger effect = lower value 1 | locus YDL134C, strain PPH21, stronger effect = lower value 1.01 | locus YDR150W, strain NUM1, stronger effect = lower value 0.996 | locus YEL061C, strain CIN8, stronger effect = lower value 1.01 | locus YGR078C, strain PAC10, stronger effect = lower value 0.989 | locus YHR030C, strain SLT2, stronger effect = lower value 1.08 | locus YHR087W, strain rtc3, stronger effect = lower value 1.03 | locus YJL187C, strain SWE1, stronger effect = lower value 0.994 | locus YJR043C, strain POL32, stronger effect = lower value 1.01 | locus YJR075W, strain HOC1, stronger effect = lower value 1 | locus YLR039C, strain RIC1, stronger effect = lower value 1.05 | locus YLR058C, strain SHM2 (second series), stronger effect = lower value 1.01 | locus YLR085C, strain ARP6, stronger effect = lower value 1.16 | locus YLR262C, strain YPT6, stronger effect = lower value 1 | locus YML094W, strain GIM5, stronger effect = lower value 1.04 | locus YMR219W, strain ESC1, stronger effect = lower value 1.01 | locus YMR263W, strain SAP30, stronger effect = lower value 1.02 | locus YMR307W, strain GAS1, stronger effect = lower value 1.06 | locus YNL153C, strain GIM3, stronger effect = lower value 1 | locus YNL298W, strain CLA4 (second series), stronger effect = lower value 1.02 | locus YNL322C, strain KRE1, stronger effect = lower value 1.01 | locus YNR030W, strain Alg12, stronger effect = lower value 0.992 | locus YPL055C, strain LGE1, stronger effect = lower value 1.04 | locus YPL241C, strain CIN2, stronger effect = lower value 1.11 | locus YPR135W, strain CTF4, stronger effect = lower value 1.1
